Experimental data as given in the supplement of paper PMC8975748.
Where a name gives a salt, the structure may show the parent alone. ± gives the standard deviation of the averaged measurements.

Key:
[1] = system: Saccharomyces cerevisiae BY4741 SeMeCo community; experiment: mean cell size (pixel area) (pixels); higher = larger cells; details: 10 µM; 24 h; SM minimal medium
Procedure, shortened: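 Mean cell pixel area per well was measured in a four-plasmid fluorescent community of Saccharomyces cerevisiae BY4741, where every plasmid complements one auxotrophy and carries a fluorescent marker. Cells from an overnight preculture at OD600 = 1.0 were diluted to OD600 = 0.3 and dispensed at 70 µl into 384-well plates acoustically predosed with drug to a final 10 µM in SM medium. Incubation lasted 24 h, followed by paraformaldehyde fixation, automated confocal imaging and analysis in Harmony. Reported figures are averaged over 3 replicates. Same SeMeCo high-content imaging drug screen: Selleck FDA-approved drugs at 10 µM, 24 h in SM medium, 384-well plates, 3 replicates.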

[2] = system: Saccharomyces cerevisiae BY4741 SeMeCo community; experiment: z-score of prototroph abundance vs DMSO median; higher = larger share of this subpopulation than in DMSO controls; details: 10 µM; 24 h; SM minimal medium; subpopulation (auxotrophy): Prototroph
Procedure, shortened: (§1)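 Scoring was based on each subpopulation's abundance, expressed as a z-score against the vehicle-well median. A Saccharomyces cerevisiae BY4741 community with four plasmids, each restoring one auxotrophy and encoding a distinct fluorescent protein, was pre-grown overnight to OD600 1.0, diluted to 0.3, and added at 70 µl to 384-well plates acoustically predosed with library drugs (10 µM final). It then grew 24 h in minimal SM medium before paraformaldehyde fixation and automated confocal microscopy, with single-auxotroph fluorescent strains setting thresholds and autofluorescence correction.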

[3] = system: Saccharomyces cerevisiae BY4741 SeMeCo community; experiment: z-score of subpopulation abundance vs DMSO median, subpopulation auxotrophic for M; higher = larger share of this subpopulation than in DMSO controls; details: 10 µM; 24 h; SM minimal medium; subpopulation (auxotrophy): M
Procedure, shortened: as §1

[4] = system: Saccharomyces cerevisiae BY4741 SeMeCo community; experiment: z-score of subpopulation abundance vs DMSO median, subpopulation auxotrophic for L; higher = larger share of this subpopulation than in DMSO controls; details: 10 µM; 24 h; SM minimal medium; subpopulation (auxotrophy): L
Procedure, shortened: as §1

[5] = system: Saccharomyces cerevisiae BY4741 SeMeCo community; experiment: z-score of subpopulation abundance vs DMSO median, subpopulation auxotrophic for U; higher = larger share of this subpopulation than in DMSO controls; details: 10 µM; 24 h; SM minimal medium; subpopulation (auxotrophy): U
Procedure, shortened: as §1

[6] = system: Saccharomyces cerevisiae BY4741 SeMeCo community; experiment: z-score of subpopulation abundance vs DMSO median, subpopulation auxotrophic for H; higher = larger share of this subpopulation than in DMSO controls; details: 10 µM; 24 h; SM minimal medium; subpopulation (auxotrophy): H
Procedure, shortened: as §1

[7] = system: Saccharomyces cerevisiae BY4741 SeMeCo community; experiment: z-score of subpopulation abundance vs DMSO median, subpopulation auxotrophic for LU; higher = larger share of this subpopulation than in DMSO controls; details: 10 µM; 24 h; SM minimal medium; subpopulation (auxotrophy): LU
Procedure, shortened: as §1

[8] = system: Saccharomyces cerevisiae BY4741 SeMeCo community; experiment: z-score of subpopulation abundance vs DMSO median, subpopulation auxotrophic for HM; higher = larger share of this subpopulation than in DMSO controls; details: 10 µM; 24 h; SM minimal medium; subpopulation (auxotrophy): HM
Procedure, shortened: as §1

[9] = system: Saccharomyces cerevisiae BY4741 SeMeCo community; experiment: z-score of subpopulation abundance vs DMSO median, subpopulation auxotrophic for HU; higher = larger share of this subpopulation than in DMSO controls; details: 10 µM; 24 h; SM minimal medium; subpopulation (auxotrophy): HU
Procedure, shortened: as §1

[10] = system: Saccharomyces cerevisiae BY4741 SeMeCo community; experiment: z-score of subpopulation abundance vs DMSO median, subpopulation auxotrophic for UM; higher = larger share of this subpopulation than in DMSO controls; details: 10 µM; 24 h; SM minimal medium; subpopulation (auxotrophy): UM
Procedure, shortened: as §1

[11] = system: Saccharomyces cerevisiae BY4741 SeMeCo community; experiment: z-score of subpopulation abundance vs DMSO median, subpopulation auxotrophic for HL; higher = larger share of this subpopulation than in DMSO controls; details: 10 µM; 24 h; SM minimal medium; subpopulation (auxotrophy): HL
Procedure, shortened: as §1

[12] = system: Saccharomyces cerevisiae BY4741 SeMeCo community; experiment: z-score of subpopulation abundance vs DMSO median, subpopulation auxotrophic for HLU; higher = larger share of this subpopulation than in DMSO controls; details: 10 µM; 24 h; SM minimal medium; subpopulation (auxotrophy): HLU
Procedure, shortened: as §1

[13] = system: Saccharomyces cerevisiae BY4741 SeMeCo community; experiment: z-score of subpopulation abundance vs DMSO median, subpopulation auxotrophic for HUM; higher = larger share of this subpopulation than in DMSO controls; details: 10 µM; 24 h; SM minimal medium; subpopulation (auxotrophy): HUM
Procedure, shortened: as §1

[14] = system: Saccharomyces cerevisiae BY4741 SeMeCo community; experiment: z-score of subpopulation abundance vs DMSO median, subpopulation auxotrophic for LUM; higher = larger share of this subpopulation than in DMSO controls; details: 10 µM; 24 h; SM minimal medium; subpopulation (auxotrophy): LUM
Procedure, shortened: as §1

[15] = system: Saccharomyces cerevisiae BY4741 SeMeCo community; experiment: z-score of subpopulation abundance vs DMSO median, subpopulation auxotrophic for HLUM; higher = larger share of this subpopulation than in DMSO controls; details: 10 µM; 24 h; SM minimal medium; subpopulation (auxotrophy): HLUM
Procedure, shortened: as §1

[16] = system: Saccharomyces cerevisiae BY4741 SeMeCo community; experiment: z-score of subpopulation abundance vs DMSO median, subpopulation auxotrophic for LM; higher = larger share of this subpopulation than in DMSO controls; details: 10 µM; 24 h; SM minimal medium; subpopulation (auxotrophy): LM
Procedure, shortened: as §1

Row | SMILES | mean cell size [1] | z-score of prototroph abundance [2] | z-score of subpopulation abundance [3] | z-score of subpopulation abundance [4] | z-score of subpopulation abundance [5] | z-score of subpopulation abundance [6] | z-score of subpopulation abundance [7] | z-score of subpopulation abundance [8] | z-score of subpopulation abundance [9] | z-score of subpopulation abundance [10] | z-score of subpopulation abundance [11] | z-score of subpopulation abundance [12] | z-score of subpopulation abundance [13] | z-score of subpopulation abundance [14] | z-score of subpopulation abundance [15] | z-score of subpopulation abundance [16]
1 | Cc1nccn1CC1CCc2c(c3ccccc3n2C)C1=O (stereo not drawn) [Ondansetron HCl] | 12.4 ± 0.2 | 0.89 | -1.05 | -0.44 | 0.47 | -0.7 | -0.06 | -0.93 | -0.51 | 0.08 | -0.77 | -0.69 | -0.03 | -0.9 | -0.89 | –
2 | COc1cccc2c1C(=O)c1c(O)c3c(c(O)c1C2=O)C[C@@](O)(C(=O)CO)C[C@@H]3O[C@H]1C[C@H](N)[C@@H](O)[C@H](C)O1 [Epirubicin HCl] | 12.6 ± 0.2 | -0.14 | -4.59 | 1.16 | – | 1.56 | 2.53 | -3.22 | 3.44 | -0.97 | 2.24 | 2.87 | 0.3 | 2.67 | 4.48 | –
3 | CCOc1ccc2ccccc2c1C(=O)N[C@@H]1C(=O)N2[C@@H]1SC(C)(C)[C@@H]2C(=O)O [Nafcillin Sodium] | 12.2 ± 0.23 | 0.32 | -0.26 | 0.95 | -0.63 | -0.47 | 0.04 | – | -0.72 | -0.68 | – | -0.19 | 0 | 0.08 | -0.09 | 0.39
4 | C[C@]12CCC(=O)C=C1[C@@H]1C[C@@H]1[C@H]1[C@@H]3[C@@H]4C[C@@H]4[C@@]4(CCC(=O)O4)[C@@]3(C)CC[C@@H]12 [Drospirenone] | 12.53 ± 0.089 | -0.22 | 0.59 | -0.08 | -0.17 | -0.17 | 0.11 | 0.03 | 0.03 | – | 0.14 | 0.26 | -0.41 | 0.85 | -0.05 | 1.26
5 | O=C1Nc2ccccc2C1=O [Isatin] | 12.3 ± 0.17 | -0.13 | -0.49 | -0.04 | – | 0.05 | 0.53 | -0.24 | 0.91 | 0.51 | -0.64 | 0.06 | 0.2 | -0.31 | -0.52 | -0.62
6 | CCN(CC)CCOC(=O)c1ccc(N)cc1 [Procaine HCl] | 12.5 ± 0.25 | 0.84 | -0.44 | -0.69 | – | -0.47 | -0.34 | -0.71 | -0.49 | -0.8 | -0.7 | 0.02 | -1.23 | – | 0.26 | 0
7 | CO/N=C(\C(=O)N[C@@H]1C(=O)N2C(C(=O)O)=C(CSC(=O)c3ccco3)CS[C@H]12)c1csc(N)n1 [Ceftiofur] | 12.28 ± 0.045 | -0.44 | -0.46 | -0.31 | 0.57 | 0.28 | 0.54 | -0.13 | 0.47 | 0.79 | 0.39 | -0.05 | 0.28 | -0.02 | – | -0.51
8 | N#Cc1ccc2[nH]cc(CCCCN3CCN(c4ccc5oc(C(N)=O)cc5c4)CC3)c2c1 [Vilazodone] | 12.2 ± 0.28 | 0.6 | 0.28 | 0.06 | – | 0 | -0.57 | -0.16 | -0.93 | -0.2 | -0.17 | 0.77 | -0.53 | – | 0.53 | –
9 | CCCc1nn(C)c2c(=O)[nH]c(-c3cc(S(=O)(=O)N4CCN(C)CC4)ccc3OCC)nc12 [Sildenafil Mesylate] | 12.2 ± 0.17 | -0.95 | -0.91 | 0.21 | 1.64 | -0.01 | 0.91 | -0.05 | 1.74 | 0.21 | -0.5 | 0.05 | 1.55 | 0.38 | 0.08 | -0.29
10 | CC(=O)OCC1=C(C(=O)O)N2C(=O)[C@@H](NC(=O)CSc3ccncc3)[C@H]2SC1 [Cephapirin Benzathine] | 12.7 ± 0.17 | -0.46 | -0.98 | -0.54 | – | 1.45 | 0.44 | – | 1.01 | -0.24 | 0.48 | 0.25 | 0.27 | -0.22 | -0.55 | 0.09
11 | N[C@H]1CONC1=O [L-Cycloserine] | 11.54 ± 0.047 | -1.74 | -3.06 | 2.81 | -0.91 | 5.08 | 1.02 | 3.92 | 1.14 | -1.17 | – | 4.59 | 1.54 | – | – | –
12 | Cc1c[nH]c(=O)[nH]c1=O [Thymine] | 12.4 ± 0.22 | -0.52 | 0.85 | 0.24 | 0.76 | -0.36 | 0.49 | 0.33 | 0.14 | 0.58 | -0.04 | 0.71 | 0.09 | 0.24 | 0.51 | –
13 | COCCCN1CCC(NC(=O)c2cc(Cl)c(N)c3c2OCC3)CC1 [Prucalopride Succinate] | 12.5 ± 0.32 | -1.55 | 0.77 | -0.33 | 0.93 | -0.29 | 0.16 | 0.63 | 1.07 | 1.44 | 0.16 | 1.78 | 1.42 | 0.31 | 2.43 | -0.18
14 | OC1(c2ccc(Cl)c(C(F)(F)F)c2)CCN(CCCC(c2ccc(F)cc2)c2ccc(F)cc2)CC1 [Penfluridol] | 11.65 ± 0.089 | -1.64 | 1.3 | 0.81 | -0.01 | 0.09 | 0.13 | 0.4 | 0.66 | 2.69 | 0.46 | 0.93 | 0.44 | 2.56 | 0.27 | 2.64
15 | Cc1cccc(C)c1NC(=O)C1CCCCN1C (stereo not drawn) [Mepivacaine] | 12.2 ± 0.28 | -0.01 | 0.42 | -0.3 | – | -1.62 | -0.35 | -0.49 | -0.53 | 0.24 | – | 0.12 | -0.62 | 0.08 | -0.41 | 0.4
